HEK293 tox – HEK 293 cell cytotoxicity; HEK 293 viability, ATP luminescence (CellTiter-Glo), 48-72 h; 94,000 compounds, 6.6% hits; Potency, µM (titrated, usually from 115 µM), for inactives: top-dose activity change, negative = cytotoxicity, actives largely listed as inhibitors; also: nearly all actives have a fitted effect of over 60% in size
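Cytotoxicity was scored by loss of ATP-coupled luminescence (CellTiter-Glo) in HEK 293 cells. Compound treatment ran 48 or 72 hr at 37 degree Celsius, 5% CO2, 95% humidity.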
NIH3T3 tox – cytotoxic compounds in NIH 3T3 cells | Potency, µM (doses to about 96.7 µM), for the others: at the top dose activity change, negative = cytotoxicity, hits mostly inhibitors | NIH 3T3 viability, CellTiter-Glo ATP luminescence, 48-72 h | 94,000 compounds, 4.3% hits; also: nearly all actives have a fitted effect of over 55% in size
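ATP-dependent luminescence (CellTiter-Glo) served as the viability signal for NIH 3T3 cells treated with compound for 48 or 72 hr at 37 °C.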
Luciferase inh – inhibitors of firefly (Photinus pyralis) luciferase | P08659 | purified P. pyralis luciferase, luminescence, biochemical | Potency, µM (top dose mostly 115 µM), most hits filed as inhibitors | 76,000 compounds, 2.5% hits; also: nearly all actives have a fitted effect of over 65% in size
Target sequence (P08659 whole entry, looked up): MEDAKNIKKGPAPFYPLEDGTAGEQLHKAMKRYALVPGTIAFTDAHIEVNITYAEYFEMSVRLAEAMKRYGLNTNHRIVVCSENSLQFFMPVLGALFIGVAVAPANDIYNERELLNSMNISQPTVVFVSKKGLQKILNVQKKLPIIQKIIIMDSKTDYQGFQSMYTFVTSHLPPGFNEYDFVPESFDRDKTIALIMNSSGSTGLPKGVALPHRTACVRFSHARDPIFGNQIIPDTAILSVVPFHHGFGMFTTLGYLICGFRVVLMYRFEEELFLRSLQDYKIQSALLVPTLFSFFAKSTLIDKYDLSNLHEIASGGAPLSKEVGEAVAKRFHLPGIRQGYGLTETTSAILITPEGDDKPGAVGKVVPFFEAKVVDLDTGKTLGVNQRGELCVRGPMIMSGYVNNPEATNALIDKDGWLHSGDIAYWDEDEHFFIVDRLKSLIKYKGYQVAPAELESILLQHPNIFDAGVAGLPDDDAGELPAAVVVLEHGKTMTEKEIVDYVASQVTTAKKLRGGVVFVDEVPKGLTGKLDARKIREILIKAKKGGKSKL
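Purified 10nM P. pyralis luciferase with 10uM D-luciferin and 10uM ATP in 50mM Tris acetate pH 7.5, 10mM Mg acetate, 0.01% Tween-20, 0.05% BSA. qHTS titration; luminescence read by CCD imager.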
hNpr1 antagonist – blocks ANP-stimulated signaling of human Npr1 receptor. HEK293 hNpr1 GloSensor cGMP, ANP-stimulated luminescence. Potency, µM (series often up to 46.3 µM), for the others: at the highest dose activity change, negative = inhibition, actives largely listed as inhibitors. 76,000 compounds, 1.6% hits; calls by dose curve; also: nearly all actives have a fitted effect of over 60% in size
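Compound pre-incubated 30 min at room temperature on GloSensor-loaded HEK293 cells stably carrying hNpr1 and the pGS-40F cGMP biosensor. Stimulation uses hNppA at 0.1 nM final; luminescence is taken at baseline and 20 min post-agonist.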
* marks the source's active call; other numbers are inactive results; i = inactive; ? = inconclusive; nt = no result given; [ ] = another dose, or the depositor's remark. Hits are enriched below; roughly 11% of the tested compounds scored in any of these assays. Unless noted, calls follow the shape of the dose curve; as a rule, active = well fitted curve in the direction sought with a large enough effect; inconclusive = small, poorly fitted or top-dose-only effect, or another doubt; inactive = no such curve, though single readings can be large; an effect the other way counts as inactive or inconclusive. % is scaled to controls: 0 for no effect and ±100 for the full control effect; potency is read from the fitted curve at half-maximal effect.

SMILES	HEK293 tox	NIH3T3 tox	Luciferase inh	hNpr1 antagonist
O=[S+]([O-])(NC1CCN(Cc2ccc(-c3ccsc3)cc2)C1)c1cccs1 (configuration not stated)	40µM*	35µM*	nt	nt
O=C(NCc1ccc(N2CCOCC2)cc1)c1cc2c(s1)CN(C1CC1)C2	-28%	?	i	0%
C[C@H](NC(=O)C[C@@H]1c2nc(NC(=O)c3ccc(F)cc3)sc2C[C@@H]2[C@](C)(CO)[C@H](O)CC[C@]21C)c1ccccc1	32µM*	?	i	-9%
Cc1ccc(NC(=O)c2cc3c(s2)CN(C2CC2)C3)cc1	?	?	8.9µM*	-30%
COc1ccc(C(=O)NC2CCN(c3cc(-c4ccc(F)cc4)[nH]n3)C2)cc1 (configuration not stated)	?	?	i	-13%
CCCn1cc(-c2ccncc2)cc1C(=O)N1CCCCC1	?	-19%	i	4%
COCCn1ncc(N2CCC(C(=O)Nc3ccc(-c4nc5c(C)cccc5[nH]4)cc3)C2)cc1=O (configuration not stated)	i	-12%	nt	nt
Cc1ccsc1C(=O)N1CCOc2ccc(CN3CCc4ccccc4C3)cc2C1	35µM*	?	i	-29%
CN(C)c1ccc(-n2c(=O)c(C(=O)N3CCCC3)nc3cccnc32)cc1	i	-9%	nt	nt
O=C(NCCCc1ccccc1)C1CCN(C(=O)c2ncn3c2COC(c2ccccc2)C3)CC1 (configuration not stated)	-8%	i	16µM*	-15%
Cc1noc2c(N3CCOCC3)cc(-c3ccsc3)nc12	?	28µM*	i	4%[70.6 µM]
Cc1cc(Cn2cc3c4c(cccc42)[C@H](CC(C)C)N[C@H](C(=O)NCCN2CCOCC2)C3)no1	?	?	i	1%
CC(C)OCCCNc1ncnc2c1CN(C1CCCCC1)C(=O)CN2C	i	-9%	nt	nt
CCn1c2c(c(=O)n1Cc1ccccc1)CCN(C(=O)c1scnc1C)C2	i	?	i	3%[70.6 µM]
O=C(Cc1cccnc1)N1CCCC(c2ccccc2)(c2ccccc2)C1	45µM*	-16%	i	-4%
Cc1ccc(C2Cn3nnc(-c4noc(COc5cccc(C)c5)n4)c3CO2)cc1 (configuration not stated)	-14%	-8%	i	-21%
CN1CC(=O)N(C2CCC2)Cc2c1ncnc2N1CCC(c2ccccc2)CC1	45µM*	?	i	0%
COc1ccc(C2Cn3cnc(C(=O)N4CCC(C(=O)NCc5ccc(C)cc5)CC4)c3CO2)cc1 (configuration not stated)	10%	i	i	-1%
COc1ccc(C(=O)N2CCc3ccc(C(=O)Nc4ccc(OC)cc4C)cc32)cc1	?	-7%	i	-25%
CC(C)S(=O)(=O)N1CCc2c(c(CN3CCOCC3)nn2C)C1	-14%	-18%	nt	nt
COc1ncccc1C(=O)N1CCC(CCC(=O)N2CCC(Cc3ccccc3)CC2)CC1	35µM*	?	i	?
COCCNc1ncc(-c2cccc(O)c2)c2c1OCC2	-60%[230 µM]	-54%[174 µM]	28µM*	0%[70.6 µM]
CC(C)(C)c1ccc(-c2cc(C[C@H]3CNCC[C@H]3CC(=O)N3CCC(n4c(=O)[nH]c5ccccc54)CC3)no2)cc1	22µM*	25µM*	i	-1%
CCOC(=O)[C@H]1C[C@]2(CCCCN(CCO)C2=O)N(C(=O)c2cccc(OC)c2)[C@H]1c1ccco1	-20%	?	nt	nt
O=C(Nc1ccc(F)cc1)c1nc2sccn2c1-c1cccc(C(F)(F)F)c1	50µM*	?	nt	nt
SMILES	HEK293 tox	NIH3T3 tox	Luciferase inh	hNpr1 antagonist
O=C(NC1CCCC1)c1nc2cccnc2n(C2CC2)c1=O	i	-1%[138 µM]	nt	nt
CCCN1CCCCC12Cc1ccccc1CN([S+](C)(=O)[O-])C2 (configuration not stated)	-29%	?	nt	nt
COc1ccc(-c2cn3c(n2)CO[C@@H](CNC(=O)c2ccccc2OC)C3)cc1	71µM*	-7%[138 µM]	?	-30%[70.6 µM]
Cc1ncccc1C(=O)N1CC(Oc2ccccc2-c2nc(-c3ccccc3)no2)C1	?	?	40µM*	-4%
COc1ccccc1Cn1ccn2nc3c(c2c1=O)CCCC3	45µM*	?	i	-4%
CC(=O)N1CCCC1C(=O)N1CCCC1c1nc2ccncc2[nH]1 (configuration not stated)	-5%[172 µM]	-14%[138 µM]	nt	nt
O=C1NCCCCCCN(Cc2ccncc2)[C@@H]2CN(C(=O)C3(c4ccccc4)CC3)CC[C@@H]12	-1%	-13%	i	-6%
O=C(C1CC1)N1CCOc2ccc(CN3CCCC3)cc2C1	1%	-2%	i	2%
COc1ccc(S(=O)(=O)Nc2ccc(C)n(CC(=O)N(C)Cc3ccco3)c2=O)cc1	32µM*	3%	i	-1%
Cc1ccc(C(=O)N(CC(C)C)CC2CN(C(=O)c3ccc(Cl)c(Cl)c3)CCO2)cc1 (configuration not stated)	45µM*	?	i	-13%
Fc1ccc2nc([C@H]3CCN(Cc4cccs4)C3)[nH]c2c1	71µM*	?	40µM*	?
COc1ccc(CNC(=O)C2CCCN(Cc3cccc(-c4cccc(C)c4)c3)C2)cc1 (configuration not stated)	?	28µM*	nt	nt
Cc1ccc(C(=O)N2CCC(C(=O)N3CCC(N4Cc5cccn5C4=O)CC3)CC2)cc1	-14%	-17%	nt	nt
Cc1c(CN2CCOc3ccc(C(=O)NCc4ccccc4F)cc3C2)cnn1C	?	-10%	i	?
COC(=O)[C@@H]1Cc2c([nH]c3ccccc23)[C@H]2C[C@@H](NCCc3cnc[nH]3)C[C@@H](c3ccccc3F)N21	25µM*	28µM*	i	-14%
O=C1NCCCCCCN(C(=O)CC2CCCCC2)[C@H]2C[C@H](c3nc(Cc4ccccc4)no3)C[C@@H]12	?	35µM*	i	-8%
O=C(NC1CCN(c2cnn(Cc3ccccc3)c(=O)c2)CC1)c1ccsc1	-17%	-16%	i	6%
COCCN1Cc2ccc(NCc3ccccc3)nc2C(C)(C(=O)NCc2ccccc2)C1 (configuration not stated)	50µM*	45µM*	i	-10%
COc1cccc([S+](=O)([O-])N2CCc3nc(C)nc(-c4ccc(Cl)cc4)c3C2)c1	?	?	i	0%
COc1ccccc1CN1CC(CNC(=O)Nc2ccccc2)C2(C1)CN(c1ccccc1)C2 (configuration not stated)	79µM*	?	i	-15%
Cc1ccc(S(=O)(=O)c2nnn3c2nc(NC2CCCC2)c2ccccc23)cc1C	-23%	-25%	nt	nt
O=C(NC1CCCC1)N1CCC(C(=O)N2CCC(c3nc4ncccc4[nH]3)CC2)CC1	-1%	-16%	nt	nt

Compound activity deposited in PubChem BioAssay by National Center for Advancing Translational Sciences (NCATS).
